Entries with a potency or affinity are not part of this list. Calls of active or inactive are those of the source. Cut-off not given; nearly all actives show IC50 up to about 0.91 µM.
Molecular target: Calcium-dependent protein kinase 4 (Plasmodium falciparum (isolate 3D7)) (UniProt Q8IBS5)
Experiment: PfCDPK4 kinase inhibitors, biochemical, TCAMS library (AID 1159588)
Details: recombinant PfCDPK4, Kinase-Glo ATP depletion luminescence

Sequence of Calcium-dependent protein kinase 4 (Plasmodium falciparum (isolate 3D7)) (Q8IBS5 whole entry, looked up): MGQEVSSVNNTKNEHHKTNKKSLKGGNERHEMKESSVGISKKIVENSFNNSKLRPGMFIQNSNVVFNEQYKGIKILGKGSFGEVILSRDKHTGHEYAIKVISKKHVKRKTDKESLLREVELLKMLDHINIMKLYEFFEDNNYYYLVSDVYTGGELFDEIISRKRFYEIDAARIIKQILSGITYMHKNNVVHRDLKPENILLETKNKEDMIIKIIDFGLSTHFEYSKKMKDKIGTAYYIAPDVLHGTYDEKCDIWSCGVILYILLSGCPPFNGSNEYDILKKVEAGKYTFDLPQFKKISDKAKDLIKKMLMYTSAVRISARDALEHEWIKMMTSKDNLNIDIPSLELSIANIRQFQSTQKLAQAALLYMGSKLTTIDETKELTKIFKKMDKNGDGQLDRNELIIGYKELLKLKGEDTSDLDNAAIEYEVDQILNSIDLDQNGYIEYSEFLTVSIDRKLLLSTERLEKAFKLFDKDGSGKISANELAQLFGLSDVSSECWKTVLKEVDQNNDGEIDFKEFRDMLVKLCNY

outcome, inactive:
COCCNCc1cccc(-c2ccc(CNC3CCN(Cc4ccccc4)CC3)cc2)c1
CCC(C)C#Cc1c(C)nc(N)nc1N (stereo unspecified)
Cc1cc(NC(=O)NCCN2CCC(NS(=O)(=O)c3ccccc3Cl)C2)c2ccccc2n1 (stereo unspecified)
O=C(CCc1ccccc1)NC(c1ccc(Cl)cc1)c1ccc2cccnc2c1O (stereo unspecified)
Fc1ccc2nc(-c3ccc(-c4cccc(CN5CCCCC5)c4)cc3)[nH]c2c1
O=C(Nc1ccc(-c2nc3ccccc3[nH]2)cc1)C1CCCN(C2CCC2)C1 (stereo unspecified)
NC(=O)C1CCN(Cc2ccc(-c3ccc(-c4nc5ccc(C(F)(F)F)cc5[nH]4)cc3)cc2)CC1
COc1ccc(-c2cccc(NC(=O)c3ccc(Cl)cc3)c2)cc1CNC(C)C
COc1ccc(CNC2CCN(C)CC2)cc1-c1ccc(S(=O)(=O)NCCc2ccccn2)c(F)c1
Cc1cnc(NCCc2ccc(F)cc2)nc1N[C@@H](CC(C)C)C(=O)Nc1ccccc1
Oc1ccc(Br)cc1-c1nc2ccc(Cl)cc2nc1-c1cc(Br)ccc1O
COc1ccc(CNC2CCN(C)CC2)cc1-c1cccc(S(=O)(=O)NCc2ccccc2)c1
CC[C@H](C)CNC(=O)c1ccnc(-c2ccc(CNCCCc3ccccc3)cc2)c1
CS(=O)(=O)c1ccc2nc(-c3cc(-c4ccc(OCCN5CCOCC5)cc4)cnc3N)[nH]c2c1
Cc1ccc2[nH]c3ccccc3c(=O)c2c1
Cc1ccc(-c2nnc3c4ccccc4c(C)nn23)cc1S(=O)(=O)N1CCN(CCO)CC1
